High-throughput results as filed in PubChem BioAssay.
The list is not random: actives were taken first. Their share in the collection is about 2.6%.
mTORC1 inh: Acumen qHTS Assay for Inhibitors of the mTORC1 Signaling Pathway in MEF (Tsc2-/-, p53-/-) Cells: Sytravon. Tsc2-/- p53-/- MEF, phospho-rpS6 immunofluorescence/PI, 24 h. Potency, µM (series often up to 38.3 µM), without a hit: at the top dose activity change, negative = inhibition, usual class: inhibitors. 44,000 tested, 0.78% active. AID 493208, 2011;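 note: potency is the fitted concentration of half-maximal effect; plate controls were DMSO for no effect and rapamycin for full effect; nearly all actives have a fitted effect of over 50% in size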
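Readout is phospho-S6 Alexa 488 signal normalized to PI per well, reported as % active cells with thresholds set from rapamycin (7.5 nM) and DMSO controls. Cells: Tsc2-/-, p53-/- MEFs, 24 hrs compound at 37 C; PI cell number serves as viability.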
S16 F2sN tox: Cell viability qHTS assay in S16 Pmp22-F2sN cells | S16 Pmp22-F2sN Schwann cells viability, CellTiter-Glo, 24 h | Potency, µM (series often up to 57.5 µM), without a hit: at the top dose activity change, negative = cytotoxicity, actives largely listed as cytotoxic | 43,000 tested, 0.48% active; note: potency is the fitted concentration of half-maximal effect; % is set by controls: 0 for no effect and ±100 for the full control effect; nearly all actives have a fitted effect of over 65% in size
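S16 Pmp22-F2sN Schwann cells (500-1,000/well) in phenol-red-free DMEM with 10% FBS received 23 nL compound by pin tool for 24 h at 37 °C. Viability was then read as CellTiter-Glo luminescence after 15 min at room temperature.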
OvCa metastasis: Primary qHTS assay for Inhibitors of ovarian cancer metastasis using an organotypic tumor microenvironment (TME) model; 46,000 tested, 0.1% active; SKOV3ip1-GFP adhesion/invasion on 3D omental model, fluorescence; Potency, µM (doses to about 45.8 µM), for the others: at the highest dose activity change, negative = inhibition, usual class: inhibitors;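 note: potency is the fitted concentration of half-maximal effect; plate controls were DMSO wells for no effect and tomatine positive control wells for full effect; nearly all actives have a fitted effect of over 65% in size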
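Primary human omental fibroblast/mesothelial 3D culture pre-formed 48 h. SKOV3ip1-GFP cells added with compounds (0.36-46 umol/L), incubated 2 h RT/16 h 37 C, fixed; GFP cells quantified at 488/509 nm.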
GALC G270D act: A Novel Cell-Based Assay to Identify Small Molecules for B -Galactocerebrosidase; P54803; 145M-Twi-hGALC-G270D cells (Twitcher mouse brain line with human GALC G270D), HMU-beta-Gal fluorescence, 48 h; Potency, µM (doses to about 57.5 µM), actives largely listed as activators; 45,000 tested, 0.1% active; AID 1159614, 2016; note: potency is the fitted concentration of half-maximal effect; 0% is about no effect; nearly all actives have a fitted effect of over 65% in size
Target sequence (P54803 whole entry G286D): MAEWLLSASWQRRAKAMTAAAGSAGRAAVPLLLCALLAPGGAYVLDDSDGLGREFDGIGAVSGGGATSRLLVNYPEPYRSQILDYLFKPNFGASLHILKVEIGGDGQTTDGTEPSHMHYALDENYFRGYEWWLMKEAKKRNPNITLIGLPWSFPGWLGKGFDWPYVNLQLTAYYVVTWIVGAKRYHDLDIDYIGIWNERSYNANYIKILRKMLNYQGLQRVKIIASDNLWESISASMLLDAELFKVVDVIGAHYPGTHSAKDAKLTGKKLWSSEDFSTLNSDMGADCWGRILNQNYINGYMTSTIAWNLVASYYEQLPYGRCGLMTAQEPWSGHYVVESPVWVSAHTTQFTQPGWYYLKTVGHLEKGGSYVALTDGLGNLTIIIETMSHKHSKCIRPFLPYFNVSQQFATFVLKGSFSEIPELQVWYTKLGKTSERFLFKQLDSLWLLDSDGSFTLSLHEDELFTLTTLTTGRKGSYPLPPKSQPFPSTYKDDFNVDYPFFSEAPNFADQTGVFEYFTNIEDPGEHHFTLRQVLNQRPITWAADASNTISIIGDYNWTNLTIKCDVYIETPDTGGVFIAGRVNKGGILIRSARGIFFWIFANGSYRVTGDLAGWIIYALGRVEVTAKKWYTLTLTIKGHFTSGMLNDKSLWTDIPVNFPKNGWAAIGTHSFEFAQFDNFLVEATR
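Mutant human GALC (G270D), stably expressed in a Twitcher mouse brain cell line lacking endogenous GALC, is measured in live-treated cells via 6-hexadecanoylamino-4-methylumbelliferyl-β-galactoside hydrolysis (0.1 mM final, pH 5.2) with fluorescent detection.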
PMP22 txn prim: Cell-based coincidence reporter assay to measure PMP22 gene transcription in S16 Pmp22-F2sN cells - Primary screen; S16 Pmp22-F2sN Schwann cells (luciferase reporters placed in the Pmp22 gene), FLuc/NLuc coincidence luminescence, 24 h; Potency, µM (highest dose often 57.5 µM), for the others: at the highest dose activity change, negative = inhibition, most hits filed as inhibitors; 43,000 tested, 2% active; AID 1508649, 2021; active = clear falling dose curves in both reporters; inconclusive = both reporters move, but less clearly or upward; inactive = either reporter flat; the % is the NLuc reporter signal; note: potency is the fitted concentration of half-maximal effect; % is set by controls: 0 for no effect and ±100 for the full control effect
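S16(c9) Schwann cells with FLuc/NLuc coincidence reporter in the Pmp22 3' UTR; compounds pin-transferred, 24 h at 37C. Dual-luciferase read: FLuc first, then NLuc after Stop&Glo, each 10 min at room temperature.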
NLuc saturating: Biochemical NLuc saturation counterscreen for small molecule modulators of PMP22 gene expression - Nano-Glo assay | Potency, µM (titrated, usually from 57.5 µM), for inactives: at the highest dose activity change, negative = inhibition, actives largely listed as inhibitors | Secreted NLuc enzyme (filtered S16 cell medium), Nano-Glo luminescence | 690 tested, 4% active | AID 1508638, 2021 | shares compounds with PMP22 txn prim; note: potency is the fitted concentration of half-maximal effect; % is set by controls: 0 for no effect and ±100 for the full control effect
NLuc Km ctr: Biochemical coelenterazine-based NLuc counterscreen for small molecule modulators of PMP22 gene expression - Km assay. 690 tested, 5% active. shares compounds with PMP22 txn prim. secreted NLuc enzyme, coelenterazine luminescence, Km conditions. Potency, µM (titrated, usually from 57.5 µM), for the others: at the top dose activity change, negative = inhibition, actives largely listed as inhibitors. AID 1508639, 2021; note: potency is the fitted concentration of half-maximal effect; % is set by controls: 0 for no effect and ±100 for the full control effect
FLuc counter: Biochemical FLuc counterscreen for small molecule modulators of PMP22 gene expression | shares compounds with PMP22 txn prim | AID 1508640, 2021 | 690 tested, under 10 active | Potency, µM (highest dose often 57.5 µM), for inactives: at the highest dose activity, negative = inhibition, hits mostly inhibitors | purified P. pyralis FLuc, luminescence, 10 min; note: % of control where 0% means no effect
S16 F2sN tox cnf: Cell viability qHTS assay in S16 Pmp22-F2sN cells - Confirmatory screen; shares compounds with PMP22 txn prim; S16 Schwann cells viability, CellTiter-Glo ATP luminescence, 24 h; Potency, µM (titrated, usually from 57.5 µM), inactives show at the top dose activity change, negative = viability loss, hits mostly cytotoxic; 690 tested, 7% active; AID 1508641, 2021; note: potency is the fitted concentration of half-maximal effect; % is set by controls: 0 for no effect and ±100 for the full control effect
PMP22 txn cnf: Cell-based coincidence reporter assay to measure PMP22 gene transcription in S16 Pmp22-F2sN cells - Confirmatory screen | shares compounds with PMP22 txn prim | S16 Schwann cells Pmp22-F2sN, dual luciferase, 24 h | Potency, µM (series often up to 57.5 µM), for the others: at the top dose activity change, negative = inhibition, actives largely listed as inhibitors | 690 tested, 22% active | AID 1508646, 2021; active = clear falling dose curves in both reporters; inconclusive = both reporters move, but less clearly or upward; inactive = either reporter flat; the % is the FLuc reporter signal; note: potency is the fitted concentration of half-maximal effect
Numbers without * were called inactive; i = inactive; ? = inconclusive; . = no result given. Unless noted, calls come from the whole dose curve; as a rule, active = well fitted curve in the direction sought with a large enough effect; inconclusive = small, poorly fitted or top-dose-only effect, or another doubt; inactive = no such curve, though single readings can be large; an effect the other way counts as inactive or inconclusive.

SMILES	mTORC1 inh	S16 F2sN tox	OvCa metastasis	GALC G270D act	PMP22 txn prim	NLuc saturating	NLuc Km ctr	FLuc counter	S16 F2sN tox cnf	PMP22 txn cnf
CC(C)NC(=O)c1ccc(C=O)cc1	.	.	.	i	.	.	.	.	.	.
O=C(NC1CCN(Cc2ccccc2)CC1)c1ccc(Cn2c(=O)c3ccccc3n(Cc3ccc(Cl)cc3)c2=O)cc1	-3%	5%	-9%	i	12µM*	-7%	0%	8%	12µM*	11µM*
CCc1ccc(NCc2cc3cc(OC)c(OC)cc3n(CC(=O)Nc3cc(C)ccc3C)c2=O)cc1	2%	8%	i	?	11µM*	-11%	9%	-1%	-10%	?
CCCCN(C)CC(O)Cn1cc(/C=C/C(=O)c2ccc(C)cc2)c2ccccc21 (centres undefined)	?	?	?	i	?	.	.	.	.	.
O=C(CC1(O)C(=O)N(Cc2ccccc2)c2ccc(Br)cc21)c1ccccc1 (centres undefined)	?	-14%	i	i	?	.	.	.	.	.
COc1ccc(CCNC(=O)c2ccc(Cn3c(=O)c4ccccc4n(Cc4cccc(Cl)c4)c3=O)cc2)cc1OC	12%	7%	118%	i	?	-16%	3%	1%	3%	3%
Cc1ccccc1Nc1nn2c(=O)c3ccc(C(=O)NCc4ccccc4)cc3nc2s1	4%	-7%	i	i	?	.	.	.	.	.
CCCNC(=O)CSc1c2c(nc3ccc(Cl)cc13)CCCC2	?	16%	-13%	i	?	.	.	.	.	.
CCN1CCN(Cc2ccc(-c3cc4c(N[C@H](C)c5ccccc5)ncnc4[nH]3)cc2)CC1	.	.	3%	.	.	.	.	.	.	.
COc1ccc(OC)c(CNS(=O)(=O)c2ccc3[nH]c4c(c3c2)CCCCC4)c1	-8%	-18%	14%	i	15µM*	-11%	?	2%	1%	-16%
Cc1ccccc1Cn1c(=O)n(CC2CCC(C(=O)N3CCOCC3)CC2)c(=O)c2sccc21 (centres undefined)	0%	-8%	4%	i	12µM*	-8%	6%	2%	-2%	-24%
CC(=O)Nc1cccc(-c2nnc(SCC(=O)c3cc([N+](=O)[O-])ccc3Cl)o2)c1	?	-1%	8%	i	14µM*	12µM*	7.7µM*	?	?	18µM*
CCOc1ccc2nc(NC(=O)c3nc(SC(C)C)ncc3Cl)sc2c1	-2%	?	i	i	18µM*	-6%	-3%	-12%	-21%	?
COc1ccccc1CNC(=O)Cn1c(=O)oc2cc(S(=O)(=O)N3CCC(C)CC3)ccc21	-5%	?	-9%	i	13µM*	-12%	-1%	1%	-18%	-26%
